HEK cytotox = Cytotoxic Profiling in HEK 293 Cell Line of Diverse Libraries Using Quantitative High-Throughput Screening; HEK 293 viability, ATP luminescence (CellTiter-Glo), 48-72 h; Potency, µM (doses to about 115 µM), usual class: inhibitors; 94,000 tested, 6.6% active; AID 1345083, 2018; note: nearly all actives have a fitted effect of over 60% in size
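qHTS cytotoxicity; HEK 293, 250 cells/well; compound pinned; 48 or 72 hr, 37 degree Celsius, 5% CO2, 95% humidity; CellTiter-Glo, 10 min RT; luminescence (ATP).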
NPR1 antag = Natriuretic polypeptide receptor (hNpr1) antagonism - Primary qHTS; HEK293 hNpr1 GloSensor cGMP, ANP-stimulated luminescence; Potency, µM (series often up to 46.3 µM), usual class: inhibitors; 76,000 tested, 1.6% active; AID 1347048, 2019; calls by dose curve; note: nearly all actives have a fitted effect of over 60% in size
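HEK293 cells stably expressing human Npr1 and cGMP GloSensor pGS-40F, loaded 2 h with 2% GloSensor reagent, given compound 30 min at room temperature. Luminescence read before and 20 min after 0.1 nM hNppA.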
FLuc inh-1 = Firefly luciferase inhibition profiling of diverse chemical library using quantitative high-throughput screening; Luciferin 4-monooxygenase (Photinus pyralis), P08659; purified P. pyralis luciferase, luminescence, biochemical; Potency, µM (highest dose often 115 µM), most hits filed as inhibitors; 76,000 tested, 2.5% active; note: nearly all actives have a fitted effect of over 65% in size
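Biochemical qHTS: compound (6-point titration) added to 10uM D-luciferin plus 10uM ATP in Tris acetate pH 7.5 buffer with Mg, Tween-20 and BSA, then purified enzyme at 10nM; light output imaged.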
NIH3T3 tox = Cytotoxic Profiling in NIH 3T3 Cell Line of Diverse Libraries Using Quantitative High-Throughput Screening. NIH 3T3 viability, CellTiter-Glo ATP luminescence, 48-72 h. Potency, µM (titrated, usually from 96.7 µM), usual class: inhibitors. 94,000 tested, 4.3% active. AID 1345082, 2018; note: nearly all actives have a fitted effect of over 55% in size
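Luminescent ATP readout (CellTiter-Glo, 10 min RT) after 48 or 72 hr compound exposure of NIH 3T3 cells seeded at 400 cells/well in 1536-well format; quantitative HTS.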
FLuc SDR no ATP = Firefly luciferase (FLuc-C-HiBiT) SDR gain of signal screen - without ATP. shares compounds with FLuc inh-1. Potency, µM (top dose mostly 32.7 µM), most hits filed as activators. Purified FLuc-C-HiBiT, Nano-Glo HiBiT luminescence, no ATP. 1,300 tested, 7.8% active; note: nearly all actives have a fitted effect of over 55% in size
FLuc SDR ATP = Firefly luciferase (FLuc-C-HiBiT) SDR gain of signal screen - plus ATP. AID 1963319, 2024. shares compounds with FLuc inh-1. 1,300 tested, 8.7% active. Potency, µM (top dose mostly 32.7 µM), usual class: activators. purified FLuc-C-HiBiT + ATP, HiBiT complementation luminescence;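 note: signal reports ligand binding via conformational change of the enzyme rather than luciferase catalysis; nearly all actives have a fitted effect of over 55% in size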
FLuc inh-2 = Firefly luciferase (FLuc-C-HiBiT) enzymatic inhibition screen - Functional assay; shares compounds with FLuc inh-1; purified FLuc-C-HiBiT enzyme, luciferin luminescence; Potency, µM (titrated, usually from 32.7 µM), usual class: inhibitors; 1,300 tested, 42% active; note: nearly all actives have a fitted effect of over 70% in size
NPR1 antag cnf = Natriuretic polypeptide receptor (hNpr1) antagonism - Confirmation. shares compounds with NPR1 antag. Potency, µM (top dose mostly 57.6 µM), most hits filed as inhibitors. AID 1347044, 2019. HEK293 hNpr1 cGMP GloSensor luminescence, ANP-stimulated. 1,400 tested, 76% active; calls by dose curve; note: nearly all actives have a fitted effect of over 70% in size
Npr2 selectivity = Natriuretic polypeptide receptor (hNpr2) antagonism - Subtype selectivity assay | shares compounds with NPR1 antag | HEK293 hNpr2 GloSensor cGMP luminescence, CNP-stimulated | Potency, µM (highest dose often 57.6 µM), actives largely listed as inhibitors | 1,400 tested, 67% active | AID 1347046, 2019; calls by dose curve; note: nearly all actives have a fitted effect of over 70% in size
Target sequence (P20594 whole entry, looked up): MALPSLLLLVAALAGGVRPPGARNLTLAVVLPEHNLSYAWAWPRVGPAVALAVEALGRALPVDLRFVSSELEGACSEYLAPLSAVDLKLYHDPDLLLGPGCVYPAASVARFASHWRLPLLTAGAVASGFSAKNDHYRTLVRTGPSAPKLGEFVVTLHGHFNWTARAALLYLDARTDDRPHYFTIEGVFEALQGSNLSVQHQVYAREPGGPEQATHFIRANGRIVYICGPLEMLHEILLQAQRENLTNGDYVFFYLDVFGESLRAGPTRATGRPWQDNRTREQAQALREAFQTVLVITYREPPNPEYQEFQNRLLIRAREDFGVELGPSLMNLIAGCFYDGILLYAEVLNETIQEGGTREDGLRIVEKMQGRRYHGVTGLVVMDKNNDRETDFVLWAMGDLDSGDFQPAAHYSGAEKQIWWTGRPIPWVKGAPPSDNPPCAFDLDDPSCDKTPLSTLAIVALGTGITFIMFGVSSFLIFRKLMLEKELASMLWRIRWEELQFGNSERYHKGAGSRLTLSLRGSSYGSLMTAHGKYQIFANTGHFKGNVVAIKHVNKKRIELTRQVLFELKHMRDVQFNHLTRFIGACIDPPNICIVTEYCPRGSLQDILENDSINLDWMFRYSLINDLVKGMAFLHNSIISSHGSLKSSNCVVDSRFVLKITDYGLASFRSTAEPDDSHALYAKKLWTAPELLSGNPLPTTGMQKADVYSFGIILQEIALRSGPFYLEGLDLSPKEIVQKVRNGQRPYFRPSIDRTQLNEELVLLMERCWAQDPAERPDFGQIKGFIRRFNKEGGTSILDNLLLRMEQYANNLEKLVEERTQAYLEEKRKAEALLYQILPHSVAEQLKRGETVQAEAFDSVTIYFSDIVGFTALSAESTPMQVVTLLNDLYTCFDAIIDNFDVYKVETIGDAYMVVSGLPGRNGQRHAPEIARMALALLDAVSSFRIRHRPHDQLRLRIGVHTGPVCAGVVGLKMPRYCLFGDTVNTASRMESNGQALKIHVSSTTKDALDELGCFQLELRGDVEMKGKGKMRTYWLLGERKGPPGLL
FLuc counter = Natriuretic polypeptide receptor (hNpr1) antagonism - Confirmation firefly luciferase (FLuc) inhibition counterscreen | shares compounds with NPR1 antag | purified FLuc enzyme, luminescence, Km substrate | Potency, µM (top dose mostly 57.6 µM), usual class: inhibitors | 1,400 tested, 0.7% active
GloSensor cGMP = Natriuretic polypeptide receptor (hNpr1) antagonism - Counterscreen GloSensor control cell line | Potency, µM (series often up to 57.6 µM), hits mostly inhibitors | shares compounds with NPR1 antag | 1,400 tested, 69% active | HEK293 GloSensor cGMP, SNP-stimulated, luminescence; calls by dose curve; note: nearly all actives have a fitted effect of over 70% in size
Large screens that a line does not name were inactive (follow-up assays come after a bar, where shown). Sampled rows, rich in hits. Any-hit rate of the full collection: about 11%. Unless noted, calls come from the whole dose curve; as a rule, active = well fitted curve in the direction sought with a large enough effect; inconclusive = small, poorly fitted or top-dose-only effect, or another doubt; inactive = no such curve, though single readings can be large; an effect the other way counts as inactive or inconclusive.

O=C(c1ccc(F)cc1Cl)N1CCN(c2cc(-c3ccc(F)cc3)[nH]n2)CC1	HEK cytotox inconclusive, NPR1 antag 11µM, NIH3T3 tox inconclusive | NPR1 antag cnf 17µM | Npr2 selectivity 19µM | FLuc counter inactive | GloSensor cGMP 15µM
CN(C)c1ccc(CN[C@H]2CO[C@H]3[C@@H]2OC[C@H]3OC(=O)Nc2ccc(Oc3ccccc3)cc2)cc1	HEK cytotox inconclusive, NPR1 antag inconclusive, NIH3T3 tox inconclusive | NPR1 antag cnf inconclusive | Npr2 selectivity inconclusive | FLuc counter inactive | GloSensor cGMP 22µM
c1ccc(COc2ccccc2-c2nc3ccccc3s2)cc1	none (no result: HEK cytotox, NPR1 antag, FLuc inh-1, NIH3T3 tox) | FLuc SDR no ATP inactive | FLuc SDR ATP inactive | FLuc inh-2 inconclusive
COC[C@@]12CN(Cc3ccc(C(=O)O)cc3)C[C@@H]1C(C)(C)COc1ccc(OC)cc12	NIH3T3 tox inconclusive (no result: NPR1 antag, FLuc inh-1)
CC(C)c1nc2cc(C(=O)N3CCCC(c4ccccc4)C3)ccc2o1 (centres undefined)	HEK cytotox inconclusive, NIH3T3 tox inconclusive
Cc1cc(=O)n(CC(=O)N2CCCC(C)(Cc3ccc4c(c3)OCO4)C2)nc1C (centres undefined)	HEK cytotox inconclusive
Cc1ccc(C(=O)N2CCN(C(=O)c3nnn4c3COC(c3ccc(Cl)cc3)C4)CC2)c(C)c1 (centres undefined)	HEK cytotox inconclusive, NPR1 antag inconclusive, NIH3T3 tox inconclusive | NPR1 antag cnf 22µM | Npr2 selectivity 24µM | FLuc counter inactive | GloSensor cGMP 22µM
CN(Cc1cccnc1)c1nc2c(c(=O)[nH]1)CCN(Cc1ccccc1F)CC2	HEK cytotox inconclusive, NIH3T3 tox inconclusive
COc1ccc(-c2cccc(C(=O)N3CCC(NC(=O)c4ccccc4C)CC3)c2)nn1	HEK cytotox inconclusive (no result: NPR1 antag, FLuc inh-1)
Cc1ccc(-c2nnc(SCc3ccccc3)o2)cc1	none (no result: HEK cytotox, NPR1 antag, FLuc inh-1, NIH3T3 tox) | FLuc SDR no ATP inactive | FLuc SDR ATP inactive | FLuc inh-2 inconclusive
Cc1cc(C)cc(OCC(=O)Nc2ccc(-c3nc4ccccc4s3)cc2)c1	none (no result: HEK cytotox, NPR1 antag, FLuc inh-1, NIH3T3 tox) | FLuc SDR no ATP inactive | FLuc SDR ATP inactive | FLuc inh-2 inactive
COCCC1(N(C)C)CCN(C(=O)c2ccncc2)CC1	none (no result: NPR1 antag, FLuc inh-1)
COC1CCCN(c2cc(-c3ccsc3)nc3c(C)noc23)C1 (centres undefined)	HEK cytotox inconclusive, NIH3T3 tox inconclusive
NC(=O)COC(=O)c1ccccc1-c1nc2ccccc2s1	none (no result: HEK cytotox, NPR1 antag, FLuc inh-1, NIH3T3 tox) | FLuc SDR no ATP inactive | FLuc SDR ATP inactive | FLuc inh-2 inactive
COc1ccc(C2CC(C(=O)NCc3ccccc3)CN(C(=O)C3CC3)C2)cc1OC (centres undefined)	HEK cytotox inconclusive, NIH3T3 tox inconclusive
COCCNC(=O)Cc1c[nH]c2ncc(-c3ccccc3)cc12	NIH3T3 tox inconclusive
Cc1cc(F)ccc1NC(=O)c1csc2c1CCC(C)C2 (centres undefined)	none (no result: HEK cytotox, NPR1 antag, FLuc inh-1, NIH3T3 tox) | FLuc SDR no ATP inactive | FLuc SDR ATP inactive | FLuc inh-2 inconclusive
O=C1c2cnc(-c3ccccc3)nc2OCCN1CC1CC1	none (no result: HEK cytotox, NPR1 antag, FLuc inh-1, NIH3T3 tox) | FLuc SDR no ATP inconclusive | FLuc SDR ATP inconclusive | FLuc inh-2 16µM
O=C(COc1cccc(-c2nnc3n2CCCC3)c1)N1CCN(c2ccccc2F)CC1	none
COc1ccc(NC(=O)c2cc3n(n2)CC(c2ccc4c(c2)OCO4)OC3)cc1Cl (centres undefined)	HEK cytotox inconclusive, NPR1 antag inconclusive | NPR1 antag cnf inconclusive | Npr2 selectivity inactive | FLuc counter inactive | GloSensor cGMP inconclusive
CC1=NS(=O)(=O)N(C)C=C1C(=O)OCc1nc(-c2cccc(F)c2)no1	HEK cytotox inconclusive, NPR1 antag inconclusive
O=C(N1CCOCC1)N1C2CCC1CN(c1ccc(C(F)(F)F)cc1)C2	HEK cytotox inconclusive, NIH3T3 tox 14µM (no result: NPR1 antag, FLuc inh-1) | NPR1 antag cnf 22µM | Npr2 selectivity 22µM | FLuc counter inactive | GloSensor cGMP 19µM
COc1ccc(N2CCN(C(=O)Cn3cccc3-c3nc(-c4ccc5c(c4)OCO5)no3)CC2)cc1	none | FLuc SDR no ATP inactive | FLuc SDR ATP inactive | FLuc inh-2 inactive
Cn1ccc2c(C(=O)NCc3cnccn3)nc(-c3cccc(N4CCOCC4)c3)cc21	NIH3T3 tox inconclusive
CC(=O)Oc1c(-c2ccc(NC(=O)c3ccco3)cc2)c(-c2cccc(C)c2)nn1-c1ccc(F)cc1	HEK cytotox inconclusive, FLuc inh-1 inconclusive, NIH3T3 tox inconclusive
CN(Cc1cccnc1)c1nc2c(c(=O)[nH]1)CCN(Cc1ccc(Cl)cc1F)CC2	HEK cytotox inconclusive, NPR1 antag 11µM, NIH3T3 tox inconclusive | NPR1 antag cnf 15µM | Npr2 selectivity 17µM | FLuc counter inactive | GloSensor cGMP 9.7µM
COc1ccc(C(=O)Nc2cc(S(=O)(=O)c3ccc(Cl)cc3)c(O)c(C)c2C)cc1	none (no result: HEK cytotox, NPR1 antag, FLuc inh-1, NIH3T3 tox) | FLuc SDR no ATP inactive | FLuc SDR ATP inactive | FLuc inh-2 inactive
Cc1nnc(SCc2ccccc2)c2cc3sccc3n12	none (no result: HEK cytotox, NPR1 antag, FLuc inh-1, NIH3T3 tox) | FLuc SDR no ATP inactive | FLuc SDR ATP inactive | FLuc inh-2 inconclusive
CC(C)n1cc2cc(C(=O)Nc3ccc4c(c3)OCCO4)sc2c1	HEK cytotox 35.5µM, NPR1 antag inconclusive, FLuc inh-1 14.1µM | FLuc SDR no ATP inactive | FLuc SDR ATP inactive | FLuc inh-2 9.89µM
COc1cc(C(=O)N2c3ccccc3CC2c2nc(C(C)C)no2)cc(OC)c1OC (centres undefined)	none (no result: NPR1 antag, FLuc inh-1)
O=C(NCc1cccs1)c1cn2cc(-c3cccc(C(F)(F)F)c3)sc2n1	HEK cytotox inconclusive (no result: NPR1 antag, FLuc inh-1)

Source: PubChem BioAssay (National Center for Advancing Translational Sciences (NCATS))
